# Shiga inhibitor: inhibitors of Shiga toxin in Vero cells. 290,000 compounds, 9.2% hits. Vero cells, Shiga toxin protein synthesis inhibition reporter. inhibition, % at 38.7 µM; in the data active means inhibition mostly above about 28%, no sharp cut-off; inactive means mostly below about 43%; further: 0% is about no effect
# Giardia FBPA inh: blocks Giardia fructose-bisphosphate aldolase activity; purified Giardia FBPA; A8B2U2; 290,000 compounds, 0.71% hits; Potency, µM (highest dose often 59.6 µM), without a hit: at the highest dose activity, negative = inhibition, hits mostly inhibitors; further: potency means the concentration at half of the fitted maximal effect; on the % scale 0 is the no-effect control and ±100 the full control effect; nearly all actives have a fitted effect of over 55% in size
# Target sequence (A8B2U2 whole entry, looked up): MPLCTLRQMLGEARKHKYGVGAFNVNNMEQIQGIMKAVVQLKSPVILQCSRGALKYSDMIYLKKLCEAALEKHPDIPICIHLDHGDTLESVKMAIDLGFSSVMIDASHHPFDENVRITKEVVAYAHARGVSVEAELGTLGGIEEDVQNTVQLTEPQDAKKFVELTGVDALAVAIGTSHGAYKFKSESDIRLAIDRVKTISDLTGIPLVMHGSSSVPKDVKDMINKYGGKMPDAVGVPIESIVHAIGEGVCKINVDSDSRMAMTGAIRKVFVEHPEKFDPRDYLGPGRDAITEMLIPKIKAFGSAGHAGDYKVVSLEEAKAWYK
#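 40 nM FBPA preincubated 10 min at RT with compound (up to 57.5 uM final), then substrate plus GAPDH/TPI/NAD/arsenate coupling and diaphorase/resazurin added. Fluorescence read after 20 min at RT, 525/598 nm.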
# NS1 function inh: blocks influenza NS1 protein function; Potency, µM (highest dose often 46.1 µM), without a hit: at the highest dose activity, positive = more growth; 270,000 compounds, 0.4% hits; calls by dose curve; further: potency means the concentration at half of the fitted maximal effect; actives are rising curves; nearly all actives have a fitted effect of over 50% in size
#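 Compounds were scored for reversing the slow growth caused by influenza A NS1 in S. cerevisiae, measured by optical density at 600 nm. Assay medium contained 2% galactose at pH 6.0; NS1-free yeast of the same strain were the positive control.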
# Pf growth 96h: P. falciparum growth inhibition at 96 hour, primary screen for plastid delayed-death inhibitors; Potency, µM (doses to about 28.7 µM), inactives show at the highest dose activity change, negative = inhibition, hits mostly inhibitors; P. falciparum luciferase reporter growth, 96 h; 320,000 compounds, 6.9% hits; further: potency means the concentration at half of the fitted maximal effect; on the % scale 0 is the no-effect control and ±100 the full control effect
#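 Two-generation exposure (96 h) targets delayed-death phenotype. Reporter parasites carrying integrated firefly luciferase, in red cells at 2% hematocrit and 0.05% parasitemia final, kept at 37 C, 5% CO2; luminescence loss indicates inhibition.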
# Cycloheximide cs: counter-screen for Shiga toxin inhibitors: cycloheximide protein synthesis inhibition; 300,000 compounds, 12% hits; cell reporter, cycloheximide protein synthesis inhibition counterscreen; AID 2314; max response, %; in the data active means max response mostly above about 13%, no sharp cut-off; inactive means mostly below about 14%; further: read at 38.3 µM for the half of the compounds with a filed dose; 0% is about no effect
# Pf growth 48h: P. falciparum growth inhibition at 48 hours (one generation); AID 504832; P. falciparum luciferase growth in erythrocytes, 48 h; 310,000 compounds, 5.9% hits; Potency, µM (doses to about 28.7 µM), for inactives: at the highest dose activity change, negative = inhibition, actives largely listed as inhibitors; further: potency means the concentration at half of the fitted maximal effect; on the % scale 0 is the no-effect control and ±100 the full control effect
#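 Growth was read as firefly luciferase luminescence after a 48 h, 37 C, 5% CO2 exposure of compounds to reporter-bearing P. falciparum cultures (0.1% parasitemia, 2% hematocrit final) in Albumax-supplemented RPMI 1640.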
# * hit, by the source's call; ? = inconclusive; / = not tested or not shown; [ ] = dose if it differs, or a comment. An excerpt weighted towards active compounds, which were near 21% of everything screened. Unless noted, the call rests on the fitted dose curve; in most records, active means well fitted curve in the direction sought with a large enough effect; inconclusive means small, poorly fitted or top-dose-only effect, or another doubt; inactive means no such curve, though single readings can be large; an effect the other way counts as inactive or inconclusive.
SMILES,Shiga inhibitor,Giardia FBPA inh,NS1 function inh,Pf growth 96h,Cycloheximide cs,Pf growth 48h
COc1ccc(NC(=O)Oc2ccccc2)cc1Cl,13,1%,6%,15µM*,1,13%
COC(=O)c1sccc1NC(=O)Nc1ccccc1C,-19,/,-18%,35%,6,12%
CCOc1ccc(S(=O)(=O)N2CCC(C(=O)N3CCN(Cc4ccccc4)CC3)CC2)cc1,-10,3%,-5%,1%,5,9.3µM*
Cc1ccc(/C=C(/NC(=O)c2ccccc2)C(=O)NC(Cc2c[nH]c3ccccc23)C(=O)O)cc1 (configuration not stated),4,7%,2%,183%,-3,13%
CN1C(=O)C(CC(=O)O)S/C1=N\N=C\c1ccc(O)cc1O (configuration not stated),-2,-8%,7%,-17%,-3,1%
CC(=O)c1ccc(NC(=S)N2CCCC2)cc1,30,-12%,4%,?,18*,42%
COc1ccc(C(=O)C2CCCN(C(=O)c3ccc4nccnc4c3)C2)c(C)c1 (configuration not stated),6,/,-5%,24%,-1,-29%
CN(C)S(=O)(=O)N1CCc2ccc(NC(=O)c3ccc(C(F)(F)F)cc3)cc2C1,/,4%,20%,13µM*,27*,27%
O=C(CCCC(=O)OCC(=O)c1ccc(Cl)cc1)NC1CCCCC1,14,0%,-7%,12µM*,6,23%
COCCC(=O)N1CCC(Oc2ccc(C(=O)NCCCC3CCCC3)cc2)CC1,19,/,-21%,12µM*,13*,-17%
CCN(CC)c1ccc(NC(=O)c2ccccn2)cc1S(=O)(=O)Nc1ccccc1OC,/,/,/,10µM*,/,5.9µM*
COc1ccnc(CN(C)C(=O)C2CCC(=O)N(Cc3cccc(C(F)(F)F)c3)C2)c1 (configuration not stated),-4,1%,3%,-12%,-3,23%
Cc1ccc(C(=O)N/C(=C\c2cn(S(=O)(=O)N(C)C)c3ccccc23)C(=O)NCCCN2CCOCC2)cc1,-5,9%,1%,?,1,?
Nc1nc(Nc2ccc(Cl)cc2)nc(NCc2ccco2)c1[N+](=O)[O-],84*,-8%,-2%,?,48*,?
N=c1c2c(-c3ccccc3)c(-c3ccccc3)n(Cc3ccco3)c2ncn1CCCN1CCOCC1,16,-1%,/,18%,-5,?
N#C/C(=C\c1cccs1)Sc1nc2ccccc2s1,44*,-5%,-39%,-19%,31*,14%
O=C(Nc1ccc(N2CCN(C(=O)c3ccco3)CC2)cc1)c1cc(Br)ccc1Cl,/,/,/,10µM*,/,13µM*
CCCCC/C=C\C/C=C\C/C=C\C=C\[C@@H](O)CCCC(=O)O,/,0%,/,/,/,/
CCCCOC(=O)CCc1nc2ccccc2[nH]1,10,-20%,-13%,8%,2,/
COc1ccc(Cl)cc1NC(=O)Nc1ccccc1SC,24,-5%,/,38%[5.75 µM],8,14%[5.75 µM]
COc1ccc(COc2ccc(S(=O)(=O)N3CCCC3)cc2C(N)=O)cc1F,-3,-2%,2%,?,-7,-32%
CC(=O)OC[C@@H]1O[C@H](C/C=N\O[C@@H](C)c2cc(-c3c(C)cc(C)cc3C)no2)C=C[C@@H]1OC(C)=O,/,1%[12.9 µM],/,/,/,/
COc1ccc(OC)c(S(=O)(=O)N(C)CC(=O)Nc2ccc3c(c2)OCCO3)c1,-5,5%,-15%,-9%,-3,-27%
COc1ccc(Cl)cc1NC(=O)CN1CCN(S(=O)(=O)c2ccc(F)cc2)CC1,-5,4%,3%,-9%,-1,3.7µM*
COc1cccc(NC(=O)c2ccccc2F)c1,/,/,/,99%,/,120%
SMILES,Shiga inhibitor,Giardia FBPA inh,NS1 function inh,Pf growth 96h,Cycloheximide cs,Pf growth 48h
Cn1c(=O)c(-c2ccc(F)cc2)nc2cnc(N3CCOCC3)nc21,/,6%,/,/,/,/
COc1ccnc(CSC(N)=Nc2ccccc2C(F)(F)F)c1,22*,-22%,-11%,19%,15,13%
Cc1ccc(S(=O)(=O)Nc2ccc(O)c3cccnc23)cc1,4,-16%,12%,9.3µM*,-3,6.6µM*
COc1ccc(OC)c(NC(=O)Cn2c(-c3ccc(Cl)cc3)noc2=O)c1,20,-1%,0%,173%,-4,4.1µM*
O=C(O)c1cc(O)c2c(c1)[O][Bi][O]2,/,/,/,-17%,/,-8%
C=CCN=C1S/C(=C\c2ccc(Cl)cc2)C(=O)N1CC=C,49*,-2%,-32%,12%,13,?
O=S(=O)(c1ccccc1F)N1CCN(C(=S)NCc2ccccc2)CC1,-6,3%,/,2.6µM*,-1,3.7µM*
Cc1ccc(SC(=O)c2c(C)noc2-c2cc(C)on2)cc1,2,-1%,-48%,-4%,-2,5%
Cc1nc2c(C)cccc2cc1C(=O)N/N=C/c1cccc([N+](=O)[O-])c1,-4,-5%,13%,36%,-3,-4%
CCOc1ccccc1NC(=O)NNS(=O)(=O)c1ccc([N+](=O)[O-])cc1,-3,-1%,9%,0%,-1,-6%
Cc1onc(-c2c(F)cccc2Cl)c1C(=O)NC1CC1,-10,/,7%,21%,-3,13%
CN1CCc2c(sc3c2C(=O)NC(c2cccs2)N3)C1 (configuration not stated),35*,?,-57%,36%,34*,66%
N#C/C(=C(/O)CCl)c1nc2ccccc2[nH]1,-3,?,/,10µM*,7,?
CCCCC(=O)Nc1ccc(F)c(Cl)c1,29,-9%,-36%,7%,16*,46%
CN(C)c1ncc2nc(-c3ccc(Cl)cc3)c(=O)n(CCC#N)c2n1,/,6%,/,/,/,/
COc1ccc(C(=O)Nc2ccc3nc(N4CCN(C)CC4)cc(C)c3c2)c(OC)c1,-4,0%,-3%,30%,-3,7.4µM*
CCOc1cc(/C=C2/SC(=S)N(Cc3ccccc3)C2=O)ccc1O,42*,-11%,?,-12%,16*,?
C1CCN(c2c3c(nc4nnnn24)CCCC3)CC1,-20,/,-8%,10µM*,1,5%
NCCC(=O)N[C@H](Cc1cnc[nH]1)C(=O)O,/,-2%,/,/,/,/
O=C(c1ccccc1)N1CCN(c2ccc(Cl)cc2)CC1,19,12%,-106%,15µM*,12,?
Cc1ccc(C(=O)NCCCc2ccccc2)c(Cl)c1,/,-3%,-15%,19%,37*,67%

# Screening data (PubChem BioAssay)
